From PMC5540273 (PLoS ONE, 2017) come the findings set out here.

Among the test systems are PIK3CG; PIKFYVE; PIM1; PIM2; PIM3; PIP5K1A; PIP5K1C; PIP5K2B; PKMYT1; PKN1; PKN2; PLK1; PLK2; PLK3; PLK4; PRKCD.
Details in all cases: concentration: 1 μM, replicates: in singlicate; n = 1
In a further assay the test system is T1, PIK4CB.
T1 construct: gene PI4KB

In another assay the test system is T2, PIP5K2C.
T2 construct: gene PIP4K2C

A further assay concerns T3, PKAC-alpha.
T3 construct: gene PRKACA

Another assay concerns T4, PKAC-beta.
T4 construct: gene PRKACB
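Further: KINOMEscan kinase panel screen.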

With `CCc1nc(-c2cccc(C)c2)c(-c2ccncc2)s1`, the “%Inh” value came to 0% in the assay on PIK3CG; 0% in the assay with PIK4CB; 39% with PIKFYVE; 17% in the assay with PIM1; 0% in the assay on PIM2; 29% in the assay with PIM3. The “%Inh” value with PIP5K1A turned out to be 0%; in the assay with PIP5K1C, 36%; in the assay with PIP5K2B, 19%; in the assay on PIP5K2C it was 25%; in the assay on PKAC-alpha, 0%; with PKAC-beta, 7%. Further, the “%Inh” value is given as 8% in the assay with PKMYT1; 6% in the assay on PKN1; 0% with PKN2; 0% in the assay on PLK1; 0% with PLK2; 14% with PLK3. Further, the “%Inh” value in the assay with PLK4 and with PRKCD was 0% in each case.

Regarding `CCCC(=O)Nc1n[nH]c2ncc(-c3cccc4ccccc34)cc12` [SB-642057], the “%Inh” value is 10% in the assay on PIK3CG; 39% with PIK4CB; 0% with PIKFYVE; 10% in the assay with PIM1; 0% with PIM2; 2% in the assay with PIM3. The “%Inh” value was 0% in the assay with PIP5K1A; 34% in the assay with PIP5K1C; 0% in the assay with PIP5K2B; 13% in the assay with PIP5K2C; 0% with PKAC-alpha; 0% with PKAC-beta. The “%Inh” value in the assay with PKMYT1 is 22%; in the assay with PKN1 it was 19%; in the assay with PKN2 it was 0%; in the assay with PLK1, 0%; with PLK2, 0%; with PLK3, 1%. Moreover, the “%Inh” value with PLK4 is 13%; in the assay on PRKCD it was 0%.

With `COc1cc(Nc2ccnc3ccc(C(F)(F)F)cc23)cc(OC)c1OC` [GW577382], the “%Inh” value came out at 0% in the assay with PIK3CG; 0% in the assay on PIK4CB; 0% in the assay on PIKFYVE; 2% with PIM1; 0% in the assay on PIM2; 0% in the assay on PIM3. Further, the “%Inh” value is 0% in the assay with PIP5K1A; 54% in the assay on PIP5K1C; 10% in the assay on PIP5K2B; 50% in the assay on PIP5K2C; 14% in the assay with PKAC-alpha; 4% in the assay with PKAC-beta. Besides, the “%Inh” value with PKMYT1 is given as 6%; with PKN1 it was 0%; in the assay with PKN2, 0%; with PLK1, 12%; with PLK2 it was 0%; in the assay on PLK3 it was 0%. Besides, the “%Inh” value in the assay on PLK4 was found to be 50%; with PRKCD, 15%.

For `Cc1cccc(-c2nc(Nc3ccc4c(cnn4C)c3)c3ccccc3n2)n1` [GW876731], the “%Inh” value with PIK3CG turned out to be 0%; in the assay with PIK4CB, 26%; in the assay with PIKFYVE, 91.5%; in the assay with PIM1, 8%; in the assay with PIM2 it was 1%; in the assay with PIM3, 21%. Further, the “%Inh” value with PIP5K1A is on record as 0%; with PIP5K1C it was 0%; in the assay on PIP5K2B, 0%; in the assay on PIP5K2C, 0%; in the assay on PKAC-alpha, 0%; in the assay on PKAC-beta, 14%. Further, the “%Inh” value stood at 4% with PKMYT1; 55% with PKN1; 33% with PKN2; 7% with PLK1; 0% in the assay with PLK2; 0% with PLK3. Further, the “%Inh” value with PLK4 was found to be 13%; with PRKCD, 5%.

On to `COc1cc(Nc2nccc(N3CCC(NC(=O)C(C)c4ccc(Cl)cc4)C3)n2)cc(OC)c1OC` (stereo not shown) [GSK1379757], for which the “%Inh” value amounted to 2% with PIK3CG; 0% with PIK4CB; 0% in the assay with PIKFYVE; 0% in the assay with PIM1; 0% in the assay on PIM2; 0% with PIM3. Further, the “%Inh” value is 42% with PIP5K1A; 35% with PIP5K1C; 3% in the assay on PIP5K2B; 79% in the assay on PIP5K2C; 0% with PKAC-alpha; 0% with PKAC-beta. Besides, the “%Inh” value with PKMYT1 stood at 0%; in the assay on PKN1 it was 19%; in the assay with PKN2 it was 0%; in the assay with PLK1, 0%; in the assay on PLK2, 0%; with PLK3 it was 0%. The “%Inh” value in the assay with PLK4 and with PRKCD was 0% throughout.

As for `Nc1ncnc2c1ncn2-c1cccc(F)c1` [SKF-97560], the “%Inh” value in the assay with PIK3CG was determined as 14%; in the assay on PIK4CB, 14%; in the assay on PIKFYVE, 17%; with PIM1, 1%; with PIM2, 18%; with PIM3, 0%. Besides, the “%Inh” value stood at 6% in the assay on PIP5K1A; 0% in the assay on PIP5K1C; 9% with PIP5K2B; 0% with PIP5K2C; 21% in the assay with PKAC-alpha; 0% in the assay with PKAC-beta. The “%Inh” value in the assay on PKMYT1 was determined as 0%; with PKN1 it was 4%; with PKN2, 0%; in the assay on PLK1, 34%; in the assay with PLK2, 22%; with PLK3, 25%. The “%Inh” value with PLK4 was found to be 9%; in the assay on PRKCD, 1%.

On to `Cc1cc(Nc2nc(-c3cccc(C)n3)nc3ccccc23)ccn1` [GW872411], for which the “%Inh” value was 0% in the assay on PIK3CG; 0% with PIK4CB; 53% in the assay on PIKFYVE; 0% in the assay with PIM1; 0% in the assay on PIM2; 0% in the assay on PIM3. For the same compound, the “%Inh” value in the assay on PIP5K1A was determined as 2%; in the assay on PIP5K1C, 0%; with PIP5K2B, 0%; in the assay on PIP5K2C, 0%; in the assay on PKAC-alpha, 0%; in the assay on PKAC-beta, 0%. Besides, the “%Inh” value with PKMYT1 worked out at 24%; with PKN1, 0%; in the assay with PKN2, 0%; in the assay with PLK1 it was 0%; in the assay with PLK2, 0%; with PLK3, 1%. Moreover, the “%Inh” value in the assay with PLK4 was determined as 0%; with PRKCD, 8%.

On to `COc1cc(Nc2nccc(N3CCC(NC(=O)C4COc5ccccc5O4)C3)n2)cc(OC)c1OC` (stereo not shown) [GSK1379761], for which the “%Inh” value was 0% in the assay with PIK3CG; 0% in the assay with PIK4CB; 21% in the assay with PIKFYVE; 0% with PIM1; 0% in the assay on PIM2; 0% with PIM3. The “%Inh” value with PIP5K1A is on record as 51%; in the assay with PIP5K1C it was 0%; in the assay with PIP5K2B it was 6%; with PIP5K2C it was 89%; in the assay on PKAC-alpha, 4%; with PKAC-beta, 0%. Moreover, the “%Inh” value with PKMYT1 was found to be 5%; in the assay on PKN1, 0%; in the assay with PKN2, 7%; in the assay on PLK1 it was 13%; with PLK2, 0%; with PLK3, 0%. Moreover, the “%Inh” value came out at 9% with PLK4 and 18% in the assay with PRKCD.

On to `COc1cccc(-n2cnc3c(N)ncnc32)c1` [SKF-97416], for which the “%Inh” value in the assay with PIK3CG is 44%; with PIK4CB it was 41%; in the assay with PIKFYVE, 41%; in the assay with PIM1, 20%; in the assay with PIM2, 14%; in the assay on PIM3, 24%. In addition, the “%Inh” value in the assay on PIP5K1A is 2%; in the assay on PIP5K1C it was 13%; with PIP5K2B, 0%; in the assay on PIP5K2C, 0%; in the assay on PKAC-alpha, 11%; in the assay on PKAC-beta, 20%. The “%Inh” value with PKMYT1 is 10%; with PKN1 it was 0%; in the assay with PKN2, 24%; in the assay with PLK1 it was 58%; in the assay on PLK2 it was 43%; with PLK3, 18%. The “%Inh” value is reported as 21% in the assay with PLK4 and 6% in the assay with PRKCD.

Consider `COc1cccc(C2=C(Nc3cccc(C(=O)O)c3)C(=O)NC2=O)c1` [SB-390770], for which the “%Inh” value with PIK3CG is given as 5%; with PIK4CB it was 0%; in the assay with PIKFYVE it was 0%; in the assay with PIM1, 0%; with PIM2, 0%; in the assay on PIM3 it was 0%. Moreover, the “%Inh” value worked out at 5% with PIP5K1A; 56% in the assay on PIP5K1C; 4% with PIP5K2B; 23% in the assay with PIP5K2C; 0% with PKAC-alpha; 0% with PKAC-beta. For the same compound, the “%Inh” value with PKMYT1 is reported as 11%; in the assay with PKN1, 22%; in the assay with PKN2 it was 0%; in the assay with PLK1, 6%; in the assay with PLK2, 0%; with PLK3, 0%. For the same compound, the “%Inh” value came to 10% in the assay on PLK4 and 29% with PRKCD.

With `Nc1nc(N)c2nc(-c3ccccc3)[nH]c2n1` [SKF-12778], the “%Inh” value in the assay with PIK3CG came out at 8%; in the assay with PIK4CB it was 19%; in the assay with PIKFYVE, 12%; in the assay on PIM1, 0%; in the assay with PIM2 it was 5%; in the assay on PIM3 it was 0%. The “%Inh” value stood at 0% with PIP5K1A; 47% in the assay on PIP5K1C; 8% in the assay on PIP5K2B; 35% with PIP5K2C; 7% with PKAC-alpha; 9% in the assay with PKAC-beta. Further, the “%Inh” value in the assay with PKMYT1 was 2%; in the assay with PKN1, 43%; in the assay on PKN2 it was 23%; with PLK1 it was 0%; in the assay with PLK2, 0%; with PLK3 it was 0%. The “%Inh” value in the assay on PLK4 came to 0%; with PRKCD, 11%.
